The list is not random: actives were taken first. Their share in the collection is about 5.8%.
12-LOX inh = blocks human arachidonate 12S-lipoxygenase. Potency, µM (series often up to 108 µM), most hits filed as inhibitors. P18054. purified 12hLO, xylenol orange hydroperoxide absorbance. 580,000 tested, 1.1% active
Target sequence (P18054 whole entry, looked up): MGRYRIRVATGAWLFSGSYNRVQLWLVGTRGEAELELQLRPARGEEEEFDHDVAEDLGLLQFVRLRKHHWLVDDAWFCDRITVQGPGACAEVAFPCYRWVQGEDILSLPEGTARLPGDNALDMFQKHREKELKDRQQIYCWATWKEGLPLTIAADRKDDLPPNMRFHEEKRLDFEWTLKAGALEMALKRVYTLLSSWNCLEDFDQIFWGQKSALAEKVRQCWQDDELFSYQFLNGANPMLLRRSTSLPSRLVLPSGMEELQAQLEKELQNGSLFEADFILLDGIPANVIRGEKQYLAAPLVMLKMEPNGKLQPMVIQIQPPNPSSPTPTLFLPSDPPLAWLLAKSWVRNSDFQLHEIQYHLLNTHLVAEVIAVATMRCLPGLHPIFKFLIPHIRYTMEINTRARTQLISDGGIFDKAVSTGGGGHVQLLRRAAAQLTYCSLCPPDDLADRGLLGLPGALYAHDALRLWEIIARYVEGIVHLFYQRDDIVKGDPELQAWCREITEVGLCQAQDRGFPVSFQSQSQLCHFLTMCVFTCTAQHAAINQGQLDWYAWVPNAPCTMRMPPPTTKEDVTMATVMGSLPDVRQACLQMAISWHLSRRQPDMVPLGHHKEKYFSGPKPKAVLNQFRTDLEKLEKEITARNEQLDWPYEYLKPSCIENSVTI
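Hydroperoxide product was detected by ferrous iron/xylenol orange as the 573 to 405 nm absorbance ratio. Arachidonic acid at 40 uM (final) was turned over for 30 min at room temperature by 150 nM human 12hLO, pH 7.0 Hepes buffer, after 15 min compound preincubation.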
MCF10A rereplic = inducers of DNA re-replication in MCF 10A breast cells | Potency, µM (titrated, usually from 46.1 µM), most hits filed as activators | MCF 10A DNA re-replication, Hoechst nuclear intensity, 48 h | 350,000 tested, 2.9% active; also: nearly all actives have a fitted effect of over 50% in size
KB-3-1 cytotox = KB-3-1 parental cell cytotoxicity | KB-3-1 viability, CellTiter-Glo ATP luminescence, 72 h | Potency, µM (series often up to 46.1 µM), most hits filed as cytotoxic | 400,000 tested, 1.4% active | AID 1347075; also: nearly all actives have a fitted effect of over 60% in size
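Multi-concentration cytotoxicity screen in KB-3-1 cells grown in DMEM lacking phenol red with 10% FBS. After 72 h at 37 °C with compound, ATP-dependent luminescence was recorded.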
SW480 rerep = inducers of DNA re-replication in SW480 colon cancer cells; 340,000 tested, 1.8% active; SW480 DNA re-replication, Hoechst DNA content imaging, 48 h; AID 624297; Potency, µM (doses to about 46.1 µM), actives largely listed as activators; also: nearly all actives have a fitted effect of over 55% in size
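Hoechst fluorescence of nuclei (405 nm excitation, 500-530 nm emission) measured by plate-scanning imager after 48 hr compound exposure at 37 C; re-replication scored as increased number of nuclei with elevated intensity.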
PINK1 modulator = changes PINK1 expression; Potency, µM (top dose mostly 76.6 µM), hits mostly activators; AID 624263; 410,000 tested, 0.2% active; PINK1 immunofluorescence, high-content cytometry, 24 h; active = well fitted activation curve with a large enough effect; inconclusive = small, poorly fitted or top-dose-only effect; cell line not stated here; also: nearly all actives have a fitted effect of over 65% in size
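PINK1 protein, normally rapidly degraded, was detected by immunofluorescence after 24 hour compound treatment of a stable cell line. Titration data (5 concentrations) came from laser-scanning cytometry, with CCCP-treated wells as controls.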
KB-V1 MDR tox = kills drug-selected multidrug resistant KB-V1 cells. Potency, µM (top dose mostly 46.1 µM), actives largely listed as cytotoxic. 400,000 tested, 3.4% active. KB-V1 MDR cells viability, CellTiter-Glo, 72 h. AID 1347076; also: nearly all actives have a fitted effect of over 60% in size
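Cytotoxicity toward P-gp-expressing KB-V1 cells was determined as loss of CellTiter-Glo luminescence after 72 h at 37 degrees C. Compounds were tested in quantitative HTS format across a concentration range, with curves fitted to normalized data.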
A number is an active result; ! = not confirmed by another sample; [ ] = dose if it differs, or a comment. Unless noted, calls follow the shape of the dose curve; as a rule, active = well fitted curve in the direction sought with a large enough effect; inconclusive = small, poorly fitted or top-dose-only effect, or another doubt; inactive = no such curve, though single readings can be large; an effect the other way counts as inactive or inconclusive.

How did O=C(Nc1cccc(Cl)c1)N(Cc1nc2ccccc2c(=O)[nH]1)Cc1cccs1 do in these assays?
12-LOX inh: inactive; MCF10A rereplic: inactive; KB-3-1 cytotox: inactive; SW480 rerep: inactive; PINK1 modulator: inconclusive; KB-V1 MDR tox: 16.4µM

What do the screens show for `COc1ccc(OC)c2sc(N3CCN(C(=O)c4ccc5ncsc5c4)CC3)nc12`?
12-LOX inh: inactive; MCF10A rereplic: inactive; KB-3-1 cytotox: inactive; SW480 rerep: inactive; PINK1 modulator: inactive; KB-V1 MDR tox: inactive

How did O=C(/C=C/c1ccco1)OCc1nnc(-c2ccc(Cl)cc2)o1 do in these assays?
12-LOX inh: 44.7µM; MCF10A rereplic: inactive; KB-3-1 cytotox: inactive; SW480 rerep: inactive; PINK1 modulator: inactive; KB-V1 MDR tox: inactive

How did O=C(Nc1ccc2c(c1)OCCO2)c1cc2cc(Cl)ccc2[nH]1 do in these assays?
12-LOX inh: inactive

What do the screens show for `N#CC1=C(Nc2ccccc2)SC=C(c2ccccc2)N=C1N1CCOCC1`?
12-LOX inh: inactive; MCF10A rereplic: inconclusive; KB-3-1 cytotox: inactive; SW480 rerep: inconclusive; PINK1 modulator: inactive; KB-V1 MDR tox: inactive

Results for COC(=O)c1cc(=O)n(-c2ccccc2)c(=Nc2ccccc2)s1 ?
12-LOX inh: inactive; MCF10A rereplic: 18µM; KB-3-1 cytotox: inconclusive; SW480 rerep: inconclusive; PINK1 modulator: inactive; KB-V1 MDR tox: inactive

Results for CCc1nc(-c2c3n(c(=O)n(CC(=O)Nc4cccc(C#N)c4)c2=O)CCCCC3)no1 ?
12-LOX inh: inactive

How did COc1ccc(N(C(=O)Cc2cccs2)C(C(=O)NC2CCCCC2)c2cccn2C)cc1OC (stereo unspecified) do in these assays?
12-LOX inh: inactive; MCF10A rereplic: inactive; KB-3-1 cytotox: inactive; SW480 rerep: inactive; PINK1 modulator: inactive; KB-V1 MDR tox: inactive

How did Cn1c(C(=O)N(Cc2ccccc2)Cc2ccccn2)cc2sccc21 do in these assays?
12-LOX inh: inactive; MCF10A rereplic: inactive; KB-3-1 cytotox: inactive; SW480 rerep: inactive; PINK1 modulator: inactive; KB-V1 MDR tox: inactive

Results for N=c1oc2cc(O)ccc2cc1C(=O)Nc1ccc(Cl)cc1 ?
12-LOX inh: inactive; MCF10A rereplic: 1.6µM; KB-3-1 cytotox: inconclusive; SW480 rerep: 2.6µM; PINK1 modulator: inconclusive; KB-V1 MDR tox: inactive

What do the screens show for `COc1cc2c(CCNC(C)=O)c[nH]c2cc1O`?
12-LOX inh: 40µM!; MCF10A rereplic: inactive; KB-3-1 cytotox: inactive; SW480 rerep: inactive; PINK1 modulator: inactive; KB-V1 MDR tox: inactive

What do the screens show for `Cc1ccc(NC(=O)c2cc(C(C)(C)C)nn2Cc2ccccc2)cc1`?
12-LOX inh: inactive; MCF10A rereplic: inconclusive; KB-3-1 cytotox: inconclusive; SW480 rerep: inactive[9.22 µM]; PINK1 modulator: inactive; KB-V1 MDR tox: inconclusive

How did C=CC(=O)Nc1cccc(Oc2ccnc3[nH]ccc23)c1 do in these assays?
MCF10A rereplic: inconclusive; KB-3-1 cytotox: inconclusive; SW480 rerep: inconclusive; PINK1 modulator: inactive; KB-V1 MDR tox: inactive

Results for CN(C)CCNc1ncnc2c1ncn2[C@H]1CN(Cc2ccc(F)cc2)C[C@@H](CO)O1 ?
12-LOX inh: inactive; KB-3-1 cytotox: 8.2µM; PINK1 modulator: inactive; KB-V1 MDR tox: inactive

Results for CC(CNC(=O)c1cc2ccccc2oc1=O)N(C)c1ccccc1 (stereo unspecified) ?
12-LOX inh: inactive

How did COc1ccccc1CNC(=O)C1CC2Cn3c(nc4cc(Cl)c(Cl)cc43)C2N1C (stereo unspecified) do in these assays?
12-LOX inh: 11.2µM; MCF10A rereplic: inactive; KB-3-1 cytotox: inactive; SW480 rerep: inactive; PINK1 modulator: inactive; KB-V1 MDR tox: inactive

How did Cc1cc(C)cc(NC(=O)CSCc2cc(=O)c3ccccc3[nH]2)c1 do in these assays?
12-LOX inh: inactive

What do the screens show for `CCOC(=O)C1=C(C)Nc2sc(C(=O)c3ccc(C)cc3)c(N)c2C1c1ccc(C(=O)OC)cc1` (stereo unspecified)?
12-LOX inh: inconclusive; MCF10A rereplic: 3.66µM; KB-3-1 cytotox: inactive; SW480 rerep: 18.4µM; PINK1 modulator: inactive; KB-V1 MDR tox: inactive

What do the screens show for `CC(C)C(=O)N1CCN(c2nc3c(s2)CC(C(=O)Nc2ccc(Cl)cc2)CC3)CC1` (stereo unspecified)?
12-LOX inh: 32µM
